# Measured values: the supplement of paper PMC4466140
# Key:
# Assay in all cases: SPOT peptide array binding signal intensity (averaged, normalized) (arbitrary units (background-subtracted, floor 0; scale differs between SH3 domains)); higher = stronger binding of the SH3 domain to the peptide
# [1] = target: AgAbp1
# Method in brief: (§1)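 To measure binding, SH3 domains from four yeast species were fused to GST, expressed in E. coli BL21(DE3) and purified on glutathione Sepharose. Each domain was incubated at 10 μg/ml overnight at 4°C on cellulose membranes with synthetic 15-mer peptides whose cysteines were replaced by serines. Anti-GST antibody, an HRP anti-mouse secondary and luminol were used for detection, and images were quantified with Genespotter. Reported binding signal is normalized, background-subtracted spot intensity averaged over replicates, in arbitrary units that differ between domains.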
# [2] = target: AgBbc1
# Method in brief: as §1
# [3] = target: AgBem1-D1
# Method in brief: as §1
# [4] = target: AgBzz1-D1
# Method in brief: as §1
# [5] = target: AgBzz1-D2
# Method in brief: as §1
# [6] = target: AgCyk3
# Method in brief: as §1
# [7] = target: AgFus1
# Method in brief: as §1
# [8] = target: AgHof1
# Method in brief: as §1
# [9] = target: AgHse1
# Method in brief: as §1
# [10] = target: AgLsb1
# Method in brief: as §1
# [11] = target: AgLsb4
# Method in brief: as §1
# [12] = target: AgMyo5
# Method in brief: as §1
# [13] = target: AgNbp2
# Method in brief: as §1
# [14] = target: AgRvs167
# Method in brief: as §1
# [15] = target: AgSho1
# Method in brief: as §1
# [16] = target: AgSla1-D1-D2
# Method in brief: as §1
# [17] = target: AgSla1-D3
# Method in brief: as §1
# [18] = target: CaAbp1-D1
# Method in brief: as §1
# [19] = target: CaAbp1-D2
# Method in brief: as §1
# [20] = target: CaBbc1
# Method in brief: as §1
# [21] = target: CaBem1-D1
# Method in brief: as §1
# [22] = target: CaBzz1-D1
# Method in brief: as §1
# [23] = target: CaBzz1-D2
# Method in brief: as §1
# [24] = target: CaCyk3
# Method in brief: as §1
# [25] = target: CaFus1
# Method in brief: as §1
# [26] = target: CaHof1
# Method in brief: as §1
# [27] = target: CaHse1
# Method in brief: as §1
# [28] = target: CaLsb1
# Method in brief: as §1
# [29] = target: CaLsb4
# Method in brief: as §1
# [30] = target: CaMyo5
# Method in brief: as §1
# [31] = target: CaNbp2
# Method in brief: as §1
# [32] = target: CaRvs167
# Method in brief: as §1
# [33] = target: CaRvs167-3
# Method in brief: as §1
# [34] = target: CaSho1
# Method in brief: as §1
# [35] = target: CaSla1-D1-D2
# Method in brief: as §1
# [36] = target: CaSla1-D3
# Method in brief: as §1
# [37] = target: ScAbp1
# Method in brief: as §1
# [38] = target: ScBbc1
# Method in brief: as §1
# [39] = target: ScBem1-D1
# Method in brief: as §1
# [40] = target: ScBzz1-D1
# Method in brief: as §1
# [41] = target: ScBzz1-D2
# Method in brief: as §1
# [42] = target: ScCyk3
# Method in brief: as §1
# [43] = target: ScFus1
# Method in brief: as §1
# [44] = target: ScHof1
# Method in brief: as §1
# [45] = target: ScHse1
# Method in brief: as §1
# [46] = target: ScLsb1
# Method in brief: as §1
# [47] = target: ScLsb2
# Method in brief: as §1
# [48] = target: ScLsb3
# Method in brief: as §1
# [49] = target: ScLsb4
# Method in brief: as §1
# [50] = target: ScMyo3
# Method in brief: as §1
# [51] = target: ScMyo5
# Method in brief: as §1
# [52] = target: ScNbp2
# Method in brief: as §1
# [53] = target: ScPex13
# Method in brief: as §1
# [54] = target: ScRvs167
# Method in brief: as §1
# [55] = target: ScSho1
# Method in brief: as §1
# [56] = target: ScSla1-D1-D2
# Method in brief: as §1
# [57] = target: ScSla1-D3
# Method in brief: as §1
# [58] = target: SpAbp1-D1
# Method in brief: as §1
# [59] = target: SpBbc1
# Method in brief: as §1
# [60] = target: SpBzz1-D1
# Method in brief: as §1
# [61] = target: SpBzz1-D2
# Method in brief: as §1
# [62] = target: SpCyk3
# Method in brief: as §1
# [63] = target: SpHof1
# Method in brief: as §1
# [64] = target: SpHof1-2
# Method in brief: as §1
# [65] = target: SpHof1-3
# Method in brief: as §1
# [66] = target: SpHse1
# Method in brief: as §1
# [67] = target: SpLsb1
# Method in brief: as §1
# [68] = target: SpLsb4
# Method in brief: as §1
# [69] = target: SpMyo1
# Method in brief: as §1
# [70] = target: SpNbp2
# Method in brief: as §1
# [71] = target: SpPex13
# Method in brief: as §1
# [72] = target: SpRvs167
# Method in brief: as §1
# [73] = target: SpSla1-D1-D2
# Method in brief: as §1
# [74] = target: SpSla1-D3
# Method in brief: as §1
binder,measurement,setting,value
RRARRQMGIPTISQV,SPOT peptide array binding signal intensity,[1],125
same,SPOT peptide array binding signal intensity,[2],71.8
same,SPOT peptide array binding signal intensity,[3],252
same,SPOT peptide array binding signal intensity,[4],41
same,SPOT peptide array binding signal intensity,[5],35
same,SPOT peptide array binding signal intensity,[6],5
same,SPOT peptide array binding signal intensity,[7],716
same,SPOT peptide array binding signal intensity,[8],83.8
same,SPOT peptide array binding signal intensity,[9],854
same,SPOT peptide array binding signal intensity,[10],9.75
same,SPOT peptide array binding signal intensity,[11],138
same,SPOT peptide array binding signal intensity,[12],5
same,SPOT peptide array binding signal intensity,[13],724
same,SPOT peptide array binding signal intensity,[14],10.7
same,SPOT peptide array binding signal intensity,[15],287
same,SPOT peptide array binding signal intensity,[16],99.5
same,SPOT peptide array binding signal intensity,[17],14.5
same,SPOT peptide array binding signal intensity,[18],514
same,SPOT peptide array binding signal intensity,[19],941
same,SPOT peptide array binding signal intensity,[20],197
same,SPOT peptide array binding signal intensity,[21],299
same,SPOT peptide array binding signal intensity,[22],98.5
same,SPOT peptide array binding signal intensity,[23],115
same,SPOT peptide array binding signal intensity,[24],25.5
same,SPOT peptide array binding signal intensity,[25],657
same,SPOT peptide array binding signal intensity,[26],≤ 0
same,SPOT peptide array binding signal intensity,[27],278
same,SPOT peptide array binding signal intensity,[28],2.25
same,SPOT peptide array binding signal intensity,[29],806
same,SPOT peptide array binding signal intensity,[30],12.5
NPNRRAPRRPLSTQH,SPOT peptide array binding signal intensity,[1],134
same,SPOT peptide array binding signal intensity,[2],248
same,SPOT peptide array binding signal intensity,[3],136
same,SPOT peptide array binding signal intensity,[4],18.5
same,SPOT peptide array binding signal intensity,[5],96
same,SPOT peptide array binding signal intensity,[6],1
same,SPOT peptide array binding signal intensity,[7],492
same,SPOT peptide array binding signal intensity,[8],37.8
same,SPOT peptide array binding signal intensity,[9],1700
same,SPOT peptide array binding signal intensity,[10],9.75
same,SPOT peptide array binding signal intensity,[11],110
same,SPOT peptide array binding signal intensity,[12],1.5
same,SPOT peptide array binding signal intensity,[13],1950
same,SPOT peptide array binding signal intensity,[14],≤ 0
same,SPOT peptide array binding signal intensity,[15],100
same,SPOT peptide array binding signal intensity,[16],484
same,SPOT peptide array binding signal intensity,[17],18
same,SPOT peptide array binding signal intensity,[18],660
same,SPOT peptide array binding signal intensity,[19],806
same,SPOT peptide array binding signal intensity,[20],1050
same,SPOT peptide array binding signal intensity,[21],184
same,SPOT peptide array binding signal intensity,[22],90
same,SPOT peptide array binding signal intensity,[23],104
same,SPOT peptide array binding signal intensity,[24],189
same,SPOT peptide array binding signal intensity,[25],374
same,SPOT peptide array binding signal intensity,[26],≤ 0
same,SPOT peptide array binding signal intensity,[27],108
same,SPOT peptide array binding signal intensity,[28],≤ 0
same,SPOT peptide array binding signal intensity,[29],330
same,SPOT peptide array binding signal intensity,[30],1.5
same,SPOT peptide array binding signal intensity,[31],4120
same,SPOT peptide array binding signal intensity,[32],19
same,SPOT peptide array binding signal intensity,[33],66
same,SPOT peptide array binding signal intensity,[34],562
same,SPOT peptide array binding signal intensity,[35],622
same,SPOT peptide array binding signal intensity,[36],12.2
same,SPOT peptide array binding signal intensity,[37],154
same,SPOT peptide array binding signal intensity,[38],185
same,SPOT peptide array binding signal intensity,[39],28.5
same,SPOT peptide array binding signal intensity,[40],30.5
same,SPOT peptide array binding signal intensity,[41],8
same,SPOT peptide array binding signal intensity,[42],109
same,SPOT peptide array binding signal intensity,[43],402
same,SPOT peptide array binding signal intensity,[44],1.25
same,SPOT peptide array binding signal intensity,[45],2480
same,SPOT peptide array binding signal intensity,[46],65
same,SPOT peptide array binding signal intensity,[47],12
same,SPOT peptide array binding signal intensity,[48],1470
same,SPOT peptide array binding signal intensity,[49],35
same,SPOT peptide array binding signal intensity,[50],20
same,SPOT peptide array binding signal intensity,[51],8.75
same,SPOT peptide array binding signal intensity,[52],4200
same,SPOT peptide array binding signal intensity,[53],23.5
same,SPOT peptide array binding signal intensity,[54],46.5
same,SPOT peptide array binding signal intensity,[55],984
same,SPOT peptide array binding signal intensity,[56],1340
same,SPOT peptide array binding signal intensity,[57],7
same,SPOT peptide array binding signal intensity,[58],313
same,SPOT peptide array binding signal intensity,[59],50.5
same,SPOT peptide array binding signal intensity,[60],352
same,SPOT peptide array binding signal intensity,[61],32.2
same,SPOT peptide array binding signal intensity,[62],1
same,SPOT peptide array binding signal intensity,[63],342
same,SPOT peptide array binding signal intensity,[64],8.5
same,SPOT peptide array binding signal intensity,[65],166
same,SPOT peptide array binding signal intensity,[66],1390
same,SPOT peptide array binding signal intensity,[67],11
same,SPOT peptide array binding signal intensity,[68],906
same,SPOT peptide array binding signal intensity,[69],84.5
same,SPOT peptide array binding signal intensity,[70],498
same,SPOT peptide array binding signal intensity,[71],48.5
same,SPOT peptide array binding signal intensity,[72],17
same,SPOT peptide array binding signal intensity,[73],1
same,SPOT peptide array binding signal intensity,[74],32
